Screens deposited in PubChem by National Center for Advancing Translational Sciences (NCATS).
Sfp PPTase inh: inhibitors of Bacillus subtilis Sfp phosphopantetheinyl transferase; AID 1490; 310,000 tested, 3.5% active; Potency, µM, usual class: inhibitors; Biochemical Sfp PPTase activity, qHTS; Q9F4F7;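 also: the enzyme is Sfp with the accession as filed and its product quenches rhodamine fluorescence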
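Step 1, compound plus 15 nM Sfp-PPTase, 15 min, room temperature. Step 2, add rhodamine-CoA (5 uM) and BHQ-2-YbbR (12.5 uM). Step 3, read 525/598 nm fluorescence at 0 and 30 min.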
BAZ2B block: inhibitors of human BAZ2B bromodomain. Potency, µM (doses to about 114 µM), actives largely listed as inhibitors. 360,000 tested, 4.4% active. AlphaScreen BAZ2B-H3K14Ac peptide displacement. Q9UIF8; also: nearly all actives have a fitted effect of over 60% in size
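BAZ2B 50 nM plus b-H3(5-23)K14Ac 50 nM, PBS pH 7.4/0.01% Tween-20, 30 min RT; compound added (max 110 uM), 30 min RT; streptavidin donor/Ni-chelate acceptor beads 10 ug/mL final, 20 min dark; AlphaScreen read.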
G9a block: blocks human histone lysine methyltransferase G9a; 350,000 tested, 8.8% active; G9a H3K9 monomethylation, AlphaScreen, 2 h; Q96KQ7; Potency, µM (series often up to 102 µM), actives largely listed as inhibitors; AID 504332; also: nearly all actives have a fitted effect of over 75% in size
Target sequence (Q96KQ7 913-1193 limits assumed): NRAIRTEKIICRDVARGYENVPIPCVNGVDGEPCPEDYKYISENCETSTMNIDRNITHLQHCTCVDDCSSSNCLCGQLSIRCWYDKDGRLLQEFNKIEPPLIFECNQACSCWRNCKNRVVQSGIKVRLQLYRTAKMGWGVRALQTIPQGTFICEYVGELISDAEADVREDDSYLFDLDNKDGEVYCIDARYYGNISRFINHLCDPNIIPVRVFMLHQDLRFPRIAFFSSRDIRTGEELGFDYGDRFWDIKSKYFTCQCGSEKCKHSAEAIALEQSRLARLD
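Enzyme 20 nM + cpd, 15 min RT; add b-H3K9 pep 500 nM / SAM 20 uM; 2 h RT; anti-H3K9me1 Ab 0.5 ug/mL + SA donor / anti-rabbit acceptor beads 20 ug/mL each, 10 min; AlphaScreen read.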
JMJD2A Tudor: blocks the human JMJD2A Tudor domain; O75164; AlphaScreen JMJD2A-Tudor / H3K4me3 peptide binding; Potency, µM (top dose mostly 114 µM), actives largely listed as inhibitors; 390,000 tested, 4.4% active; AID 504339; also: nearly all actives have a fitted effect of over 50% in size
HP1b binding inh: HP1-beta chromodomain-methylated histone interaction inhibition | AID 540317 | AlphaScreen HP1-beta / biotin-H3K9me3 peptide binding | Potency, µM (doses to about 114 µM), most hits filed as inhibitors | P83916 | 390,000 tested, 0.56% active; also: nearly all actives have a fitted effect of over 70% in size
Target sequence (P83916 whole entry, looked up): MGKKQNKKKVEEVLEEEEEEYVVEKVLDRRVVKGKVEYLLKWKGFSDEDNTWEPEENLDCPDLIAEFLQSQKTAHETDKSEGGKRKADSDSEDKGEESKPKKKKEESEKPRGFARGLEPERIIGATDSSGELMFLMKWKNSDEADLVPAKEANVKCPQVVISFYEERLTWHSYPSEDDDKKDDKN
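Compound inhibition of the preformed complex between 50 nM HP1-beta and 50 nM biotinylated H3K9me3 peptide was read by AlphaScreen. Buffer was PBS pH 7.4 with 0.01% Tween-20. Incubations ran 30 min at room temperature, with 10 ug/mL donor/acceptor beads.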
Hits are given with their value; . = inactive; ? = inconclusive; / = no result given; ! = not confirmed by another sample; [ ] = dose if it differs, or a comment. Sampled rows, rich in hits. Any-hit rate of the full collection: about 12%. Calls follow the shape of the dose curve; as a rule, active = well fitted curve in the direction sought with a large enough effect; inconclusive = small, poorly fitted or top-dose-only effect, or another doubt; inactive = no such curve, though single readings can be large; an effect the other way counts as inactive or inconclusive.

SMILES	Sfp PPTase inh	BAZ2B block	G9a block	JMJD2A Tudor	HP1b binding inh
Cc1cc(C)c(C(=O)N2CCCC(Nc3ccc(F)cc3)C2)o1 (configuration not stated)	.	?	79µM	.	.
CCOC(=O)COn1c(=O)c(=O)n(O)c2ccccc21	.	.	44.7µM	50.1µM	.
CCOc1ccc(S(=O)(=O)N2CCCCC2)cc1NC(=O)Cc1cccs1	/	.	16µM	.	.
COc1cccc(C(=O)Nc2ccccc2-c2nc(-c3ccc(C)cc3)no2)c1	/	.	.	.	.
COCCCN1CCc2[nH]c(=S)[nH]c(=O)c2C1	50.1µM	.	35.5µM	?	.
CC(C)CN(C(=O)COC(=O)c1ccccn1)c1c(N)n(Cc2ccccc2)c(=O)[nH]c1=O	/	?	45µM	6.3µM	.
CCc1nnc2c(Nc3cc(OC)c(Cl)cc3OC)nc3ccccc3n12	/	.	.	.	.
Cc1ccc(S(=O)(=O)N2CCCCC2)cc1NC(=O)CCCOc1ccccc1	/	.	?	.	.
COc1ccc(C(=O)NCCn2cc(SCC(=O)Nc3ccccc3)c3ccccc32)cc1OC	/	.	.	.	.
CCNc1ccc(Br)cc(C(=O)/C=C/c2ccc3c(c2)OCO3)c1=O	.	22.4µM	/	44.7µM	20µM
CC1CCCCN1C(=O)Cn1cnc2cc([N+](=O)[O-])ccc2c1=O (configuration not stated)	.	?	.	14µM	.
COc1cccc(C=Nc2ccc(N3CCOCC3)cc2)c1O	.	.	?	.	.
Cc1ccc2c(c1)N(CCCC(=O)Nc1cccc(C(F)(F)F)c1)C(=O)CO2	.	.	.	16µM!	.
O=C1C(Cl)=C(N2CCCCC2)C(=O)C(Cl)=C1c1cnc(N2CCCCC2)s1	18µM	45µM	2.2µM	8.9µM	?
COc1ccc(/C=N/NC(=O)c2cccnc2)cc1Cn1nc([N+](=O)[O-])c(Br)c1C	.	.	50.1µM	/	/
Cc1ccccc1NC(=O)c1c(NC(=O)C(F)(F)F)sc2c1CCCCC2	/	.	8.91µM	.	.
O=C(O)CCN1C(=O)/C(=C\c2ccc(OCc3ccccc3)c(OCc3ccccc3)c2)SC1=S	.	45µM	25µM	45µM	?
COC(=O)c1ccccc1OCCCN(C)C	?	79µM	8.9µM	89µM	?
CCC(=O)N1CCc2cc(S(=O)(=O)CCC(=O)Nc3cccc(F)c3)ccc21	.	.	22.4µM	.	.
O=C(CSc1n[nH]c(-c2ccncc2)n1)c1cccc([N+](=O)[O-])c1	?	.	22µM	.	.
c1ccc(CSc2nnc(SCc3ccccn3)s2)nc1	.	.	.[2.33 µM]	.	.
CCn1nc(-c2ccccc2C)nc2c(=O)n(C)c(=O)nc1-2	/	/	/	.	.
O=C(CCN1C(=O)/C(=C/c2cccs2)SC1=S)Nc1ccc(C(=O)O)cc1	.	56µM	?	?	.
Cc1sc(NC(=S)NC(=O)c2ccco2)c(C(N)=O)c1C	?	.	40µM	.[11.4 µM]	.
Cc1ccc(S(=O)(=O)N/N=C/c2ccc(C#N)cc2)cc1	.	.	2.2µM	.	.
SMILES	Sfp PPTase inh	BAZ2B block	G9a block	JMJD2A Tudor	HP1b binding inh
COc1cc(OC)c2cc(C(=O)N/N=C/c3ccccc3O)[nH]c2c1	.	.	.	.	.
FC(F)(F)c1ccccc1NC(=S)NN=C1CCCCCC1	.	50µM	8.9µM	50µM	.
CCOc1ccccc1-c1nnc2n1N=C(c1cc(OC)cc(OC)c1)CS2	?	/	/	.	/
COC(=O)NCC(c1ccco1)N1CCN(c2ccc(OC)cc2)CC1 (configuration not stated)	.	/	?	.[11.4 µM]	.
CC1=C(c2cccc(Cl)c2)S(=O)(=O)NC1=NCc1ccccc1C	/	.	.	.	.
CCc1ccccc1OCCCCCNCCO	.	.	.[12.7 µM]	.	.
Cc1ccc(NC(=O)c2cc(=O)n(Cc3ccccc3)c(=O)[nH]2)cc1C	.	.	.	10µM	.
COc1ccc(Nc2nc(-c3cccc([N+](=O)[O-])c3)nc3ccccc23)c(OC)c1	.	?	.	.	.
Cc1nn(-c2cc(N3CCCC3)ccc2[N+](=O)[O-])c(=O)c2ccccc12	.	.	.	.	.
CN(Cc1ccccc1)C1CCN(Cc2ccccc2[N+](=O)[O-])CC1	79µM	20µM	18µM	11µM	?
